In PubChem BioAssay (NCI):
This is part of a sample that, as a whole, favours compounds with a hit. Of some 79,000 tested, about 15% had one in any assay. A number with no mark means an inactive call. Active and inactive are the calls of the source. Rule as the data show it: active = growth inhibition above about 70%; inactive = the rest.

Legend:
[1] = NCI Yeast Anticancer Drug Screen. Data for the rad50 strain (AID 155);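 also: 0% = growth of vehicle-only cultures of the same strain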; details: S. cerevisiae rad50 strain growth inhibition; at 50.0 µM; stronger effect = higher value
How it was run: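 Inhibition values express reduced yeast growth in compound-treated cultures relative to vehicle-treated controls.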

[2] = NCI Yeast Anticancer Drug Screen. Data for the mec2-1 strain (AID 157); details: S. cerevisiae mec2-1 strain, at 50.0 µM, stronger effect = higher value
How it was run: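 Using mec2-1 yeast: add compound, measure growth, express inhibition versus vehicle-treated cultures.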

[3] = NCI Yeast Anticancer Drug Screen. Data for the sgs1 mgt1 strain (AID 161);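 also: 0% = growth of cultures given vehicle only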; details: S. cerevisiae sgs1 mgt1 strain, at 50.0 µM, stronger effect = higher value
How it was run: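 Yeast cells carrying a defined DNA-repair defect were exposed to test compounds. Growth inhibition was measured relative to vehicle-treated controls.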

[4] = NCI Yeast Anticancer Drug Screen. Data for the cln2 rad14 strain (AID 165);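 also: 0% = growth equal to vehicle treated cultures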; details: S. cerevisiae cln2 rad14 strain, at 50.0 µM, stronger effect = higher value
How it was run: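 Yeast strain cln2 rad14, bearing defects in cell cycle control and DNA repair, serves as the test system; values reflect growth inhibition compared with vehicle.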

[5] = NCI Yeast Anticancer Drug Screen. Data for the bub3 strain (AID 167); details: S. cerevisiae bub3 mutant strain, at 50.0 µM, stronger effect = higher value
How it was run: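 Steps: expose the mutant yeast strain to compound; grow alongside vehicle-treated cultures; measure growth; express inhibition against the vehicle cultures.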

[6] = NCI Yeast Anticancer Drug Screen. Data for the mlh1 rad18 strain (AID 175); details: S. cerevisiae mlh1 rad18 strain growth inhibition; at 50.0 µM; stronger effect = higher value
How it was run: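 Steps: expose repair-defective yeast to compound; measure growth; express inhibition against vehicle-treated controls.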

Row | Compound | growth inhibition [1] | growth inhibition [2] | growth inhibition [3] | growth inhibition [4] | growth inhibition [5] | growth inhibition [6]
1 | CC(CO)CCC(O)C(C)(O)C1CCC2(O)C3=CC(=O)C4CC(O)C(O)CC4(C)C3CCC12C (configuration not stated) | 4.05% | -23.5% | 10.2% | 7.75% | 17.8% | -68.2%
2 | Cc1cc(Cl)cc(CN(C)Cc2c(C)[nH]c(=O)[nH]c2=O)c1O | -31.4% | -17.1% | -17.2% | 2.65% | -0.5% | -8.9%
3 | CCCCS(=O)(=O)CCC(N)P(=O)(O)O (configuration not stated) | -26.9% | -77.8% | -43.2% | -33.8% | -6.15% | -36.9%
4 | O=C(/C=C\c1ccc(Cl)cc1)OCCCCOC(=O)/C=C/c1ccc(Cl)cc1 | 27.1% | 3.15% | -4.45% | 9.5% | 2.9% | 5.25%
5 | ClC[P+](c1ccccc1)(c1ccccc1)c1ccccc1 | 38.2% | 19.3% | 13.2% | 11.6% | 24.8% | 33.4%
6 | O=C(Nc1ccc(C2=NCCN2)cc1)c1ccc(C(=O)Nc2ccc(C3=NCCN3)cc2)cc1 | -3.1% | 7.45% | 0.95% | 2% | 9.4% | -19.6%
7 | O=S1(=O)OCCOS(=O)(=O)C1I | -8.1% | -30.2% | -12.4% | 11.3% | -21.5% | -29.6%
8 | COC(=O)C1=C(NC(=O)Nc2ccc(OC)cc2)OC(C)(C)C1c1ccc(Cl)cc1 (configuration not stated) | 25.9% | 41.7% | 30.4% | 3.75% | 24.1% | 43.4%
9 | C/C=C(/C)C1(O)CCCCC1O (configuration not stated) | -4.2% | 1.15% | 1.2% | -2.7% | -4% | -11.3%
10 | N#CC(=Nc1ccc2ccccc2c1)C1=C(O)c2ccccc2C1=O | 15.8% | -3.2% | 0.2% | -30.4% | 10.2% | 11.8%
11 | Nc1nc(-c2ccccc2)[nH]c(=O)n1 | -3.3% | -0.45% | -37% | -62.8% | -22.4% | -33%
12 | O=C(O)CCC(=O)OCc1ccccc1 | 3.15% | 22.6% | -22.1% | -16.6% | -11.2% | 0.8%
13 | Nc1nc2nc[n-]c2c(=O)[nH]1.[NH2-].[NH2-].[NH2-].[NH2-].[NH2-].[Ru+6] | 20.6% | 4.55% | 4.9% | 2.5% | -5.8% | -4.9%
14 | CCNc1nc(C)nc2c1cnn2-c1ccccc1 | -16.1% | -12.6% | -6.75% | -56.5% | -4.8% | -9.75%
15 | COc1ccc(NC(=O)CCCC(=O)CC(=O)c2ccc(Cl)cc2)c(OC)c1 | 32.6% | 13.2% | -0.95% | -20% | -1.95% | 18.1%
16 | Cc1ccc(-c2cn3c(nc4ccccc43)c(C)n2)cc1 | -27.5% | 5.5% | 15.3% | -7.95% | 13% | -29.5%
17 | COC(=O)N/N=C(\C)C(CN1CCCCC1)C(C1=C(O)c2ccccc2OC1)c1ccccc1 (configuration not stated) | 6.15% | 15.7% | 5.25% | 17.1% | 4.9% | 28.9%
18 | COc1ccc2c(ccc[n+]2CC(=O)c2ccc(Cl)cc2)c1 | -35.9% | -8.35% | -17.2% | 28.4% | -0.5% | -3.7%
19 | O=[N+]([O-])c1ccc(OCc2ccccc2)c(Cl)c1 | -4.2% | 17.1% | 25.9% | -13.8% | 46.3% | 30.4%

Row | Compound | growth inhibition [1] | growth inhibition [2] | growth inhibition [3] | growth inhibition [4] | growth inhibition [5] | growth inhibition [6]
20 | CC(=O)/C=C(O)/C=C/c1ccccc1 | -0.9% | 5.45% | -12.9% | 9.15% | 14.9% | 12.9%
21 | CCC(=O)C(CC)c1ccc(OC)cc1OC (configuration not stated) | -1.75% | -31.4% | -6.15% | 3.85% | 7.3% | 15.6%
22 | O=C1c2ccccc2C(=O)c2c(O)c3c(c(O)c21)CCCC3 | -14.4% | 7.55% | -1.05% | -9.65% | 1.95% | 5.7%
23 | CCCCNC(=O)OCCN(C)CCOC(=O)NCCCC | -15.7% | -21.9% | -17.2% | 3.05% | 6.2% | 3.55%
24 | O=CNNC(=O)Nc1cccc2ccccc12 | -29.9% | -8.85% | -20% | -5.75% | -32.1% | -25.5%
25 | N#C/C(=C\c1cccc(Cl)c1)C(=O)c1ccccc1 | 1.1% | 11.3% | -1.35% | 13.1% | 0.2% | 33.2%
26 | c1ccc2c(c1)c1ccccc1n2Cn1c2ccccc2c2ccccc21 | -1.1% | -1.2% | -48.5% | -27.9% | 11.3% | 4.85%
27 | CSc1nc2c(c(=O)n1C)N=C(c1ccc(Cl)cc1)CC(c1ccccc1)N2 (configuration not stated) | 16% | 3.25% | -5.6% | 11.4% | -11.6% | 15.8%
28 | CN1C(=O)C(O)CC1c1ccccc1C(F)(F)F (configuration not stated) | 11.7% | 4.2% | 31.2% | 17.9% | 5.05% | -30.6%
29 | Ic1ccc(Nc2ncnc3sc4c(c23)CCCC4)cc1 | 24.2% | -14% | -16.9% | 15.8% | 7.25% | -7.65%
30 | CC/C(=C\c1ccccc1O)c1ccncc1 | 2.2% | -8.5% | 2.5% | 1.85% | 23.1% | -0.65%
31 | CCOC(=O)C(Cc1ccc(O)cc1)NC(=O)C(CSC(c1ccccc1)(c1ccccc1)c1ccccc1)NC(c1ccccc1)(c1ccccc1)c1ccccc1 (configuration not stated) | 4.85% | 0.8% | -14.8% | -1.65% | -5.05% | 9.55%
32 | O=C1NC(=O)C(c2cccc(F)c2)N1 (configuration not stated) | -12.1% | -12.3% | 9.7% | -9% | 4.7% | -7.7%
33 | CC1(C)C=C(C(Br)c2cccc(Cl)c2)C(=O)c2ccccc21 (configuration not stated) | 98.3% (active) | 99.6% (active) | 99.8% (active) | 99% (active) | 98.8% (active) | 99.3% (active)
34 | CCOc1ccc(-c2nnc(Nc3ccc(S(=O)(=O)N4CCCCC4)cc3)s2)cc1 | 10.3% | 9.6% | 13.7% | -38% | -2.15% | 16.7%
35 | CSc1cc(Cl)c(C)cc1S(=O)(=O)NC(=O)NNc1ccc(Cl)cc1 | 23.9% | 11.2% | 10.6% | 7.55% | -3.75% | 51.6%
36 | O=C1C=CSc2ccccc2N1 | -2.4% | 2.5% | -2.15% | 4.4% | 2.45% | 4.5%
37 | O=c1[nH]c2c(Cl)c(Cl)cc(Cl)c2o1 | 51.1% | 6.4% | 23.9% | 48.2% | 13.6% | 43.6%
